Screening data from PubChem.
PP5 primary = inhibitors of human protein phosphatase 5 (PP5). inhibition, % at 6.7 µM. AID 1987. purified PP5c, OMFP substrate fluorescence. 0.18% of 320,000 active. P53041;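 active = inhibition above the campaign's mean inhibition across all tested compounds plus 3 SD, cut at about 9.5% in these data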;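 note: 0% = DMSO only and 100% = 100 µM cantharidin control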
PP1 counter = PP1-alpha (human) inhibition in PP5 counter-screen; inhibition, % at 6.7 µM; P62136; AID 2235; purified PP1alpha, OMFP fluorescence; 0.9% of 320,000 active;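 active = inhibition above the mean inhibition of all tested compounds plus 3 SD, computed separately for each screening campaign, cut at about 15% in these data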
Target sequence (P62136 whole entry, looked up): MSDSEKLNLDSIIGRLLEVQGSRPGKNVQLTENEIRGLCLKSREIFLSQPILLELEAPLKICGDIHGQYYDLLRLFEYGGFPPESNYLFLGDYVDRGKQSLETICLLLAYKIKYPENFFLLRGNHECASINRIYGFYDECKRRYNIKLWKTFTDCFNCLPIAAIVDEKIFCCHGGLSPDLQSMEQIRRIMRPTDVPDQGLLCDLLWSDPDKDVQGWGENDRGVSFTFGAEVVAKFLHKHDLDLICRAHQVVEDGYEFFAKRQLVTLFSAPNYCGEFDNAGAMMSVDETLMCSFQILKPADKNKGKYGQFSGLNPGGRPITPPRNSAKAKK
NadD block = blocks S. aureus nicotinate mononucleotide adenylyltransferase. purified NadD enzyme, colorimetric absorbance read-out. inhibition, % at 20 µM. 0.78% of 360,000 active. AID 602399; in the data active = inhibition above about 26%
Rpn11 block = Rpn11 (human) deubiquitinase inhibition; AID 588493; human 26S proteasome, Ub4-pepOG fluorescence polarization; 20S core pre-blocked with epoxomicin; inhibition, % at 20 µM; O00487; 0.59% of 360,000 active;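 active = inhibition at 20 µM, scaled to each plate's controls, above about 33%, limit read from the data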
PREPL inh = inhibitors of human prolyl oligopeptidase-like enzyme PREPL | Q4J6C6 | inhibition, % at 5.96 µM | 0.68% of 320,000 active | recombinant PREPL, fluorescence polarization activity-based probe; in the data active = inhibition above about 43%;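 note: 0% = enzyme with DMSO and 100% = wells lacking enzyme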
PP1 confirm = confirmation of human PP1 phosphatase inhibitors; 52% of 1,900 active; shares compounds with PP1 counter; purified PP1alpha, OMFP substrate fluorescence; AID 2358; inhibition, % at 6.7 µM;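 active = mean PP1 inhibition above a set limit taken from the earlier primary screen, cut at about 15% in these data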
PP5 inh counter = PP5 phosphatase inhibition, counter-screen for PP1 inhibitors; purified PP5c, OMFP fluorescence; shares compounds with PP1 counter; inhibition, % at 6.7 µM; 4% of 1,900 active;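 active = mean PP5 inhibition over triplicate wells above about 9.5% taken from the earlier PP1 screen, limit read from the data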
An asterisk follows results filed as active; nt = no result shown. A selection: hits, their analogues and other compounds. The true share with any hit is near 2.4%.

SMILES	PP5 primary	PP1 counter	NadD block	Rpn11 block	PREPL inh	PP1 confirm	PP5 inh counter
COc1cc(C(=O)NCCOc2ccc(Cl)cc2)ccc1OCc1c(C)noc1C	2	0	-6	0	-6	nt	nt
Cc1cccc(N=Nc2c(C)c(C#N)c(O)[nH]c2=O)c1	3	-2	8	nt	5	nt	nt
Cc1nccn1CCOc1ccc(Cl)cc1	2	5	-4	2	-7	nt	nt
Cc1cc(C)c(NS(=O)(=O)c2ccc3c(c2)oc(=O)n3C)c(C)c1	nt	nt	1	1	nt	nt	nt
Cc1cc2oc(=O)cc(-c3cc4ccccc4o3)c2cc1O	0	24*	15	-8	-36	21*	-1
CCOC(=O)c1sc(-c2ccc(Cl)cc2Cl)nc1O	-2	21*	1	5	4	21*	-4
COc1ccccc1C(=O)NCCC(=O)NC1CCC(C)CC1 (centres undefined)	4	0	3	0	20	nt	nt
O=C(/C=C/c1cccs1)Nc1nccs1	-1	1	8	9	-9	nt	nt
C#CCOCCOCCOCCNc1nc(N2CCN(C(=O)CCCCCCCCCCNC(=O)Cn3cc(C[C@@H](C)O)nn3)CC2)nc(N2CCN(C(=O)CCCCCCCCCCNC(=O)[C@H](CCCCN)n3cc(C[C@@H](C)CC)nn3)CC2)n1	5	38*	44*	38	29	31*	1
O=C(O)c1cc(-c2cccs2)nn1-c1cccc(Cl)c1	-1	29*	-10	3	-7	27*	-6
CN(C)c1ccc(N=Nc2ccc(S(N)(=O)=O)cc2)cc1	4	20*	4	7	1	13	-4
Cc1ccc(NC(=O)CCCN2C(=O)/C(=C/C=C/c3ccccc3)SC2=S)cc1	1	6	15	32	5	nt	nt
COc1ccccc1N1CCN(C(=S)Nc2ccc3nc(N4CCOCC4)cc(C)c3c2)CC1	3	-3	2	0	17	nt	nt
O=C(NCc1ccc(F)cc1)c1cc(C2CCCN(C(=O)C3CCCCC3)C2)on1 (centres undefined)	nt	nt	-4	-1	nt	nt	nt
NC(=O)CC(NC(=O)Cc1ccc(Br)cc1)c1ccc(N2CCC(Cc3ccccc3)CC2)c([N+](=O)[O-])c1 (centres undefined)	0	23*	6	-8	0	10	-6
C/C(CC(=O)Nc1ccccc1F)=N\NC(=O)Cc1ccc(Cl)cc1	2	-2	-2	10	-14	nt	nt
Cc1cc(NC(=O)CSc2ccc(-c3nc4cc(C)c(C)cc4[nH]3)cn2)no1	-1	5	22	10	5	nt	nt
CCCC(=O)Oc1ccccc1C1SCc2cc(C)c(C)cc2CS1	-1	22*	-8	0	7	-2	-6
CCCCCCOc1ccc(C(CC(N)=O)C(=O)O)cc1 (centres undefined)	4	-5	5	-10	6	nt	nt
C#CCOCCOCCOCCNc1nc(N2CCN(C(=O)CCCCCCCCCCNC(=O)[C@@H](CCSC)n3cc(CCO)nn3)CC2)nc(N2CCN(C(=O)CCCCCCCCCCNC(=O)[C@H]([C@@H](C)CC)n3cc(CCCCN=C(N)N)nn3)CC2)n1	3	55*	68*	87*	40	49*	0
c1cc2c3c(cccc3c1)NC1(CCCCCC1)N2	1	21*	16	1	52*	21*	7
Cc1cc(-c2ccccc2)nc(N/N=C/c2ccc(O)cc2O)n1	1	6	5	2	28	nt	nt
COc1ccc2c(Cl)c(C(=O)N/N=C/c3ccncc3)sc2c1	0	40*	15	13	-11	48*	-5
Cc1ccc(NC2c3ncccc3C(=O)N2c2ccccc2C)cc1C (centres undefined)	8	30*	14	2	9	26*	1
CC1CCC(=C(C#N)c2nc(-c3cc4ccccc4oc3=O)cs2)CC1 (centres undefined)	2	4	5	7	12	nt	nt
CC(=O)Nc1ccc(NC(=O)COC(=O)c2ccccc2SCC(=O)N2CCCC2)cc1	-1	58*	-3	0	-1	-1	-6
COc1cc([N+](=O)[O-])cc(/C=N/NC(=O)CSc2ccccn2)c1O	0	21*	-2	5	5	24*	-6
COc1cc(Br)c(/C=C/c2ccc3cccc(O)c3n2)cc1OC	1	4	26	-3	1	nt	nt
